The source of these data is PubChem BioAssay (Tox21).

A number with no mark means an inactive call. Results filed as inconclusive are left out. Calls of active or inactive are those of the source. Unless noted, the call rests on the fitted dose curve; in most records, active means well fitted curve in the direction sought with a large enough effect in the repeat runs; inconclusive means weak or mixed curves; inactive means no such curve, though single readings can be large; an effect the other way counts as inactive or inconclusive.

A short description of assay [1]: qHTS assay for small molecule agonists of the p53 signaling pathway (AID 651631; calls by dose curve; further: nearly all actives have a fitted effect of over 15% in size; further: potency means the concentration at half of the fitted maximal effect). In outline:
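Read-out is beta-lactamase FRET fluorescence measured 2 h after substrate addition at room temperature, in HCT-116 cells with a p53 response element-driven reporter exposed to compounds for 16 h at 37 °C.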
In general terms: In qHTS, concentration-response curves come from the screen itself.

The nature of assay [2]: qHTS assay for small molecules that induce genotoxicity in human embryonic kidney cells expressing luciferase-tagged ATAD5 (AID 651632). Further: nearly all actives have a fitted effect of over 15% in size. In outline:
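Luminescence read-out: after 16 hr compound exposure at 37C, ATAD5-luciferase HEK293T cells received Amplite, 30 min RT, then CCD imaging. A rise in signal marks genotoxic stress.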

A short description of assay [3]: qHTS assay for small molecule agonists of the p53 signaling pathway - cell viability (AID 651633; calls by dose curve;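 further: p53RE-bla HCT reporter cells with a stable beta-lactamase p53 reporter; series mostly up to about 83 µM; nearly all actives have a fitted effect of over 30% in size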). In outline: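 p53RE-bla cells, seeded at 4,000 per well and rested 5 h at 37 C/5% CO2, received compounds in DMSO for 16 h at 37 C. CellTiter-Glo was then added, and luminescence was read after 30 min at room temperature to gauge cytotoxicity.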
The nature of assay [4]: qHTS assay for small molecules that induce genotoxicity in human embryonic kidney cells expressing luciferase-tagged ATAD5 - cell viability (AID 651634; calls by dose curve; further: nearly all actives have a fitted effect of over 25% in size). In outline: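 HEK293T ATAD5-luc cells, 2,000/well; compound 15.5 hr, 37C/5% CO2; CellTiter-Fluor 30 min, 37C; fluorescence read.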
The nature of assay [5]: qHTS assay for small molecule disruptors of the mitochondrial membrane potential - cell viability (AID 720634; calls by dose curve;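 further: human HepG2 liver cancer cells; series mostly up to about 83 µM; nearly all actives have a fitted effect of over 20% in size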). In outline:
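Luminescence from CellTiter-Glo (ATP content) gave viability in HepG2 cells, read in the same wells as the MMP dye assay after 1 hr compound exposure at 37 C.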

Assay [6] can be described thus: qHTS assay for small molecule disruptors of the mitochondrial membrane potential (AID 720635). The essentials:
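HepG2 cells (2,000/well) attached overnight at 37C, then took compound for 1 hr at 37C, 5% CO2. Mito-MPS dye was added for 30 min; fluorescence was read at 490/535 nm (monomers) and 540/590 nm (aggregates).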

Assay [7] is described as follows: qHTS assay to test for compound auto fluorescence at 590 nm (red) in HepG2 cells (AID 720674). The essentials:
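Rose Bengal sodium served as the red fluorophore standard. HepG2 monolayers (overnight attachment, MEM with 10% FBS) were exposed to test compounds for 1 hr at 37 C and read at Ex 540/Em 590 nm.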

Assay [8] in a line: qHTS assay to test for compound auto fluorescence at 535 nm (green) in HepG2 cells (AID 720675).
Assay [9] in a line: qHTS assay to test for compound auto fluorescence at 460 nm (blue) in HEK293 cells (AID 720678). The essentials: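 Blue read-out at excitation 405 nm and emission 460 nm follows overnight compound exposure of HEK293 cells at 37C in 5% CO2. Activity is given as auto fluorescence equivalency to triamterene.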
Assay [10] in a line: qHTS assay to test for compound auto fluorescence at 590 nm (red) in HEK293 cells (AID 720679). In outline:
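Red channel, Ex/Em 540/590nm; signal expressed as equivalency to Rose Bengal sodium. HEK293, 2,000 cells/well, 10% dialyzed FBS; 23 nL compound pinned after 4-5 hr attachment; overnight 37C/5% CO2 before reading.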

Assay [11] can be described thus: qHTS assay to test for compound auto fluorescence at 535 nm (green) in HEK293 cells (AID 720680).
Assay [12] is described as follows: qHTS assay to test for compound auto fluorescence at 460 nm (blue) in HEK293 cell free culture (AID 720681). The essentials: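 Test compounds were pinned into cell-free culture medium (DMEM with 10% FBS) and fluorescence was read directly at Ex/Em 405/460 nm. Signals were expressed as fluorescence equivalents of triamterene, with DMSO vehicle as control.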
A short description of assay [13]: qHTS assay to test for compound auto fluorescence at 535 nm (green) in HEK293 cell free culture (AID 720682). In outline: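 Fluorescein serves as the green reference fluorophore; each compound's intrinsic emission at 535 nm (excitation 485 nm) is reported as an equivalent amount of that dye, measured in serum-containing DMEM without cells.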
Assay [14] in a line: qHTS assay to test for compound auto fluorescence at 590 nm (red) in HepG2 cell free culture (AID 720684). In outline: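 Ex 540 / Em 590 nm read of compound in cell-free MEM (10% FBS). Rose Bengal sodium reference.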
Assay [15] in a line: qHTS assay to test for compound auto fluorescence at 460 nm (blue) in HepG2 cell free culture (AID 720685). In outline: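 Cell-free plates of MEM plus 10% FBS received 23 nL compound or DMSO vehicle; blue-channel (405/460 nm) intensity scored against triamterene as reference fluorophore.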
Assay [16] is described as follows: qHTS assay to test for compound auto fluorescence at 535 nm (green) in HepG2 cell free culture (AID 720686).
The nature of assay [17]: qHTS assay to test for compound auto fluorescence at 460 nm (blue) in HepG2 cells (AID 720687). The essentials:
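Cells (2,000/well in MEM with 10% FBS) attached overnight at 37 C, then were exposed to compound or DMSO for 1 hr at 37 C, 5% CO2. Fluorescence read at Ex/Em 405/460 nm, expressed as triamterene-equivalent signal.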

The target in assay [18] is Glucocorticoid receptor (Homo sapiens) (UniProt P04150). Put plainly: qHTS assay to identify small molecule antagonists of the glucocorticoid receptor (GR) signaling pathway (AID 720692; active means well fitted inhibition curve with a large enough effect in the signal ratio in the repeat runs, not every such curve was filed as active; the % refers to the signal ratio; further: potency means the concentration at half of the fitted maximal effect). The essentials: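 Read-out: beta-lactamase FRET substrate fluorescence, 2 h at room temperature, in HeLa cells stably carrying a GRE-driven bla reporter. Compounds were co-incubated with 5 nM dexamethasone agonist (final) for 18 h at 37 C.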
Chain of Glucocorticoid receptor (Homo sapiens) (P04150 whole entry, looked up): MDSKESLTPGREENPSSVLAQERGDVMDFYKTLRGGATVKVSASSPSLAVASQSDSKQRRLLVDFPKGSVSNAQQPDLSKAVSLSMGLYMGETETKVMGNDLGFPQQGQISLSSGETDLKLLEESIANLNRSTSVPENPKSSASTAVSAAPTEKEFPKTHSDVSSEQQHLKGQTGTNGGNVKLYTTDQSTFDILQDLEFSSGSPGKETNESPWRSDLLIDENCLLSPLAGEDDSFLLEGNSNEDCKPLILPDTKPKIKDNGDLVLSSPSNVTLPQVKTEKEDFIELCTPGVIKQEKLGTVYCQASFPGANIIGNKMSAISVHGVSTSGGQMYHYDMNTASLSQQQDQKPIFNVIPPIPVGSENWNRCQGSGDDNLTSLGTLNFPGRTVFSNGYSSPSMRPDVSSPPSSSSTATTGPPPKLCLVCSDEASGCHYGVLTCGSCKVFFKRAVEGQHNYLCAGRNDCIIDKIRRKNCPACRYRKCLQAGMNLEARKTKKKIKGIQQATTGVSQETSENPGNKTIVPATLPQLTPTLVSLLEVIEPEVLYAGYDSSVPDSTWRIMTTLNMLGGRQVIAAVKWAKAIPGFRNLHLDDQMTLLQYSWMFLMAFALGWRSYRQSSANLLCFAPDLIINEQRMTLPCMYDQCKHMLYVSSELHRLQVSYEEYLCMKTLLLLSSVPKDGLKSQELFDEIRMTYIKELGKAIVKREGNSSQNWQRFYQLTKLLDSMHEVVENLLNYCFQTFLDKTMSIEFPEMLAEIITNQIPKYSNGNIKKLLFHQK

The nature of assay [19]: qHTS assay to test for compound auto fluorescence at 590 nm (red) in HEK293 cell free culture (AID 720683). In outline:
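Tox21 10K library compounds were pinned into cell-free DMEM with 10% FBS and fluorescence was read at excitation 540 nm. Activity is expressed as Rose Bengal sodium equivalency.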

In assay [20] the target is Glucocorticoid receptor (Homo sapiens) (UniProt P04150). The experiment in a line: qHTS assay to identify small molecule agonists of the glucocorticoid receptor (GR) signaling pathway (AID 720691; active means well fitted activation curve with a large enough effect in the signal ratio in the repeat runs, not every such curve was filed as active; the % refers to the signal ratio; further: potency means the concentration at half of the fitted maximal effect). In outline: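 HeLa GR-bla reporter line; cells pre-incubated 4 h, compound in DMSO 18 h at 37 C; LiveBLAzer B/G FRET substrate 2 h RT; fluorescence intensity read-out.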

As to `CC(C)c1ccccc1`, the Potency result in assay [1], in assay [2], in assay [3], in assay [4], in assay [5] and in assay [6] was “inactive” in each case. Also, the Potency result in [18] is “inactive”. The result in assay [7], in assay [8], in assay [9], in assay [10], in assay [11] and in assay [12] was inactive. Besides, the molecule was called inactive in assay [13], in [14], in assay [15], in assay [16] and in assay [17].
As to `CC(=O)Nc1ccc(C)c(Cl)c1`, the Potency entry in assay [1], in assay [2], in [3], in [4], in assay [5] and in assay [20] was “inactive” in each case. The Potency entry in assay [18] was “inactive”. The call in assay [7], in assay [8], in assay [9], in assay [10], in [11] and in assay [12] was inactive. Further, the call in [13], in [19], in [14], in assay [15], in assay [16] and in assay [17] was inactive.
`CC(C)C(=O)OC/C=C/c1ccccc1`: the Potency entry in [1], in [2], in [3], in [4], in assay [5] and in assay [6] was “inactive” in each case. For the same molecule, the Potency entry in [20] and in assay [18] was “inactive” in each case. Further, the result in assay [7], in assay [8], in [9], in assay [10], in [11] and in assay [12] was inactive. Also, the molecule was classed as inactive in assay [13], in assay [19], in assay [15] and in assay [16].
For the molecule `CN(C)Cc1ccccc1`, the Potency result in assay [1], in assay [2], in assay [3], in assay [4], in [5] and in [6] was “inactive” in each case. The Potency result in assay [20] and in [18] was “inactive” in each case. The call in assay [7], in assay [8], in [10], in assay [11], in assay [12] and in [13] was inactive. In addition, the call in [19], in [14], in assay [15], in [16] and in assay [17] was inactive.
For `OCCN(CCO)c1ccccc1`, the Potency result in [1], in assay [2], in assay [3], in [4], in [5] and in assay [20] was “inactive” in each case. For the same molecule, the Potency entry in assay [18] is “inactive”. For the same molecule, the molecule was classed as inactive in assay [7], in assay [8], in assay [9], in assay [10], in [12] and in assay [13]. The molecule was classed as inactive in [19], in assay [14], in assay [15], in assay [16] and in assay [17].
In the case of `CC/C=C\CCOC(=O)C(C)C`, the Potency result in assay [1], in assay [2], in assay [4] and in [20] was “inactive” in each case. Moreover, the outcome in [7], in [8], in [9], in assay [10], in [12] and in assay [13] was inactive. Further, the result in [14], in assay [15], in assay [16] and in [17] was inactive.
Consider `CC[C@H]1CC[C@H](NCc2cc3c(cc2OC)[C@H]2C[C@H]2C(=O)N3C)[C@H](c2ccccc2)N1`, for which the Potency in assay [1] is 6.86 µM (active). The Potency entry in assay [3], in assay [6], in [20] and in assay [18] was “inactive” throughout. In addition, the molecule was classed as inactive in [7], in assay [8], in assay [9], in assay [11], in assay [12] and in assay [13]. Besides, the molecule was called inactive in assay [19], in [15], in [16] and in [17].
As for `C[C@]12CCC(=O)C=C1CC[C@@H]1[C@@H]2CC[C@@]2(C)[C@H]1CC[C@]2(O)C(=O)CO`, the Potency result in assay [1], in assay [2], in [4] and in [5] was “inactive” throughout. Moreover, the molecule was called inactive in assay [7], in [8], in [9], in [11], in assay [12] and in assay [13]. The molecule was classed as inactive in [19], in [14], in assay [15], in [16] and in [17]. Also, the Potency in assay [20] is 12 µM (active); in [18], 0.338 µM (active).
For `O=C1C=CC(=O)O1`, the Potency result in assay [1], in assay [2], in assay [3], in assay [20] and in [18] was “inactive” each time. In addition, the molecule was called inactive in assay [7], in assay [8], in assay [9], in assay [10], in assay [12] and in assay [13]. Further, the molecule was called inactive in assay [19], in assay [14], in [15], in [16] and in [17].
Take `FC(F)(F)c1ccccc1`: the Potency result in assay [1], in assay [2], in assay [4] and in assay [6] was “inactive” each time. In addition, the result in [8], in assay [9], in assay [10], in [11], in assay [12] and in assay [13] was inactive. Further, the result in [19], in assay [14], in assay [15], in [16] and in [17] was inactive.
Turning to `CCCCNc1ccc(C(=O)OCCN(CC)CC)cc1`, the Potency result in assay [2], in assay [3], in assay [4], in assay [5] and in assay [6] was “inactive” each time. Also, the molecule was classed as inactive in assay [7], in assay [8], in [9], in [10], in [11] and in assay [12]. In addition, the outcome in assay [13], in assay [14], in assay [15], in assay [16] and in assay [17] was inactive.
For the molecule `COc1cc2c(cc1N)oc1ccccc12`, the Potency entry in assay [1], in assay [2], in assay [3], in [20] and in [18] was “inactive” throughout. Besides, the outcome in [7], in [8], in [9], in assay [10], in [11] and in assay [12] was inactive. Besides, the result in [13], in assay [19], in [14], in assay [15], in [16] and in assay [17] was inactive.
For `CC1(C)S[C@@H]2[C@H](NC(=O)C(C(=O)O)c3ccccc3)C(=O)N2[C@H]1C(=O)O` (some centres not stated), the Potency result in [1], in assay [2], in assay [4], in assay [5], in assay [20] and in [18] was “inactive” throughout. Further, the outcome in assay [7], in assay [8], in assay [9], in [11], in [12] and in [13] was inactive. For the same molecule, the result in assay [19], in assay [14], in assay [15], in assay [16] and in [17] was inactive.
Take `O=C1CCCc2ccccc21`: the Potency result in [1], in assay [2], in assay [4], in [5], in assay [6] and in assay [18] was “inactive” throughout. Also, the call in assay [7], in [8], in assay [9], in [10], in assay [11] and in assay [12] was inactive. The molecule was classed as inactive in [13], in assay [19], in assay [14], in assay [15], in assay [16] and in assay [17].
`CC(C)CCCCCCc1ccc(OCCOCCO)cc1`: the Potency result in [1], in [2], in [4], in assay [5] and in assay [6] was “inactive” each time. In addition, the outcome in assay [7], in assay [8], in assay [11], in assay [12], in assay [13] and in [19] was inactive. The molecule was called inactive in [14], in assay [15], in [16] and in [17].
